CYP2C9 inh – inhibitors of human CYP2C9. inhibition, % at 5 µM. hit rate 20% among 96,000. AID 777. CYP2C9 Supersomes, luciferin-H conversion, luminescence;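 active means blocking of liver enzyme CYP2C9 beyond about 50% at 5 µM, limit read from the data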
Target sequence (P11712 whole entry, looked up): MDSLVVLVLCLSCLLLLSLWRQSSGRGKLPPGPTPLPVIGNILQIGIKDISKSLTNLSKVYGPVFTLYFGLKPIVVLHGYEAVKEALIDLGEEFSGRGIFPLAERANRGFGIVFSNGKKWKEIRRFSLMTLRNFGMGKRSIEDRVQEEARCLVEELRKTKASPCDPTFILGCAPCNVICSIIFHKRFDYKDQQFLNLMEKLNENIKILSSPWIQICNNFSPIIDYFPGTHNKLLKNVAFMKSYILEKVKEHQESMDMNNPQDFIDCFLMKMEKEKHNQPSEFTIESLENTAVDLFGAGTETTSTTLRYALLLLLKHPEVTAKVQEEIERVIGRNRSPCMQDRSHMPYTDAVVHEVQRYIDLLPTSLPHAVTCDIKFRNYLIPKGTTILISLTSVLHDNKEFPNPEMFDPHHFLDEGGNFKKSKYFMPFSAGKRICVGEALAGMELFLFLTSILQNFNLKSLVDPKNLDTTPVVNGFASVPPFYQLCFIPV
Cav32 inh – blocks human Cav3.2 T-type calcium channel. O95180. Cav3.2-expressing cells, Fluo-4 calcium fluorescence FDSS; active compounds read low. B-score at 10 µM. hit rate 4% among 100,000. AID 449739;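 active means single-dose well whose peak fluorescence ratio is a statistical outlier from its plate by either plate-standardised score or position-corrected B-score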
CYP2C9 act – increases human cytochrome P450 2C9 activity. P11712. activation factor at 5 µM. AID 1024. hit rate 1.4% among 96,000. recombinant CYP2C9, luciferin-H conversion, luminescence; active compounds read high; factor 1 = untreated enzyme, 0 = blocked;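 active means activation factor of 2 or more for CYP2C9 at a 5 µM dose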
CYP2C19 inhib – blocks human cytochrome P450 2C19; hit rate 21% among 96,000; CYP2C19 Supersomes, luciferin-H EGE luminescence, 30 min; P33261; inhibition, % at 5 µM; AID 778;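 active means CYP2C19 inhibition above a set limit at 5 µM in the primary screen, cut at about 50% in these data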
CYP2C19 activ – increases human CYP2C19 enzyme activity. 96,000 tested, under 10 active. activation factor at 5 µM. P33261. recombinant CYP2C19, luciferin-H EGE luminescence; active compounds read high; 0 = fully inhibited enzyme, 1 = untreated enzyme. AID 1025;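 active means activation factor of at least 2 at 5 µM in the primary screen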
Large screens that a line does not name were inactive. The list is not random: actives were taken first. Their share in the collection is about 27%.

Cc1c(C(=O)N2CCC3(CC2)OCCO3)sc2ncnc(N(C)c3ccccc3)c12	CYP2C9 inh 73 (no result: Cav32 inh)
COCCCNC(=O)c1c(NC(=O)c2ccccc2)n(Cc2ccccc2)c2nc3ccccc3nc12	Cav32 inh -5.69 (no result: CYP2C9 inh, CYP2C9 act, CYP2C19 inhib, CYP2C19 activ)
Cc1c(C(=O)N2CCC3(CC2)OCCO3)oc2ccccc12	CYP2C19 inhib 97.6
CCCCOP(=O)(CN1CCOCC1)OCCCC	none
N[C@@H](Cc1c[nH]c2ccccc12)c1nnc(SCc2ccc(Cl)cc2)o1	CYP2C19 inhib 65.5 (no result: Cav32 inh)
CC(C)C1(C)N=C(c2ncccc2C(=O)O)NC1=O (stereo unspecified)	none
Cc1cc2c(C(F)(F)F)cc(=O)oc2c2c1NCCC2	Cav32 inh -8.3, CYP2C9 act 2.4
NC12CN3CN(CN(C3)C1)C2 (tested in a mixture with another compound)	CYP2C9 act 2
COc1ccccc1N1C(=O)NC(=O)C(CCc2ccncc2)(CCc2ccncc2)C1=O	CYP2C9 inh 69, CYP2C19 inhib 91
CCOc1ccc(C2C(C#N)=C(N)Oc3c2c(=O)oc2ccccc32)cc1 (stereo unspecified)	CYP2C9 inh 83
CN1CCc2nc(SCC(=O)OC(C)(C)C)c(C#N)cc2C1	CYP2C19 inhib 71
CC(C(=O)c1cn(C)c2ccccc12)c1ccccc1 (stereo unspecified)	none
CCCCCCOc1ccc(CN2CCN(CC)CC2)cc1	none
Cc1sc2ncn(CC(=O)NCCCC(=O)N3CCC4(CC3)OCCO4)c(=O)c2c1C	none
CC(C)OCCCNC(=O)c1c(N)n(CC2CCCO2)c2nc3ccccc3nc12 (stereo unspecified)	CYP2C9 inh 85, Cav32 inh -4.5, CYP2C19 inhib 67
O=C1NC(=O)C2(Cc3ccccc3N3CCCC32)C(=O)N1c1cccc(Cl)c1 (stereo unspecified)	none
O=C(COc1ccccc1)N1CCN(Cc2c[nH]c3ccccc23)CC1	none
O=c1c2ccccc2nc(-c2ccoc2)n1-c1ccccc1	none
O=C(CSC1c2ccccc2-c2ccccc21)N/N=C/c1ccccc1O	CYP2C9 inh 53, CYP2C19 inhib 59
Nc1ncc(P(=S)(N2CCOCC2)N2CCOCC2)s1	none (no result: Cav32 inh)
CCOC(=O)c1c(C)n(Cc2ccco2)c2ccc(O)cc12	CYP2C19 inhib 56
COc1ccc2[nH]cc(C3=CCNCC3)c2c1	none (no result: CYP2C9 inh, CYP2C9 act, CYP2C19 inhib, CYP2C19 activ)
CCOC(=O)C(O)(c1ccc(N(CC)C(=O)OC)cc1)C(F)(F)F (stereo unspecified)	CYP2C9 inh 68.8, CYP2C19 inhib 63.9
N#Cc1ccccc1Cn1cc(C(=O)c2ccco2)c2ccccc21	CYP2C9 inh 56, Cav32 inh -6.1, CYP2C19 inhib 66
N#CC1=C(N)Oc2c(c(=O)oc3ccccc23)C1c1ccncc1 (stereo unspecified)	CYP2C9 inh 96, CYP2C19 inhib 57
CC(C)CCn1c(N)c(C(=O)OCC2CCCO2)c2nc3ccccc3nc21 (stereo unspecified)	CYP2C9 inh 84, CYP2C19 inhib 63
CCOC(=O)c1cc(C(O)(C(=O)OC)C(F)(F)F)c(/N=C/N(C)C)o1 (stereo unspecified)	none
O=C(c1c[nH]cc1-c1ccccc1)c1cccc2ccccc12	none (no result: CYP2C9 inh, CYP2C9 act, CYP2C19 inhib, CYP2C19 activ)
CCn1cc(C(=O)c2ccccc2)c2ccccc21	CYP2C9 act 2.5
O=C(c1ccccc1F)c1cn(Cc2ccccc2)c2ccccc12	Cav32 inh -3.6, CYP2C19 inhib 60
O=C(CCN1C(=O)COc2ccccc21)N1CCC2(CC1)OCCO2	CYP2C19 inhib 86.9
COc1cc(OC)c(OC)cc1CNC(C)C(O)c1ccccc1 (stereo unspecified)	CYP2C19 inhib 67
CCOc1ccccc1N1C(=O)NC(=O)C(CCc2ccncc2)(CCc2ccncc2)C1=O	none (no result: CYP2C9 inh, CYP2C9 act, CYP2C19 inhib, CYP2C19 activ)
CCOC(=O)Cn1cc(C(=O)c2ccccc2F)c2ccccc21	CYP2C19 inhib 68
CC(C)Oc1cc(-n2c(=S)[nH]c3ccccc3c2=O)c(Cl)cc1Cl	CYP2C9 inh 72, CYP2C19 inhib 90
O=C(Nc1ccccc1OC(=O)N1CCCCC1)N1CCCCC1	none
CC(=O)OC1(c2ccc(C)cc2)CN2CCC1c1ccccc12 (stereo unspecified)	CYP2C19 inhib 98.6
COc1ccc(-n2c(SC)nc3ccccc3c2=O)cc1	none
CCOC(=O)c1nc2ccccc2c(=O)n1-c1ccc(C)cc1	CYP2C9 inh 55
COc1ccc2c(c1)c(C(=O)CN1CCC3(CC1)OCCO3)c(C)n2Cc1ccccc1	none
CC1=CC(=C2C(=O)NC(=S)NC2=O)C=C(C(F)(F)F)N1C	none
O=C(c1ccco1)c1cn(Cc2ccccc2)c2ccccc12	CYP2C9 inh 93, CYP2C19 inhib 93
O=c1[nH]c2ccccc2c(=O)n1-c1cccc(Cl)c1	none
Cc1cc(S(=O)(=O)NCc2ccccc2)ccc1OCC(=O)N1CCN(C)CC1	none
COc1cccc(N2CCN(Cc3ccc(Cl)cc3)CC2)c1	CYP2C9 inh 72, CYP2C19 inhib 88
CCCCCc1nc2ccccc2c(=O)n1-c1ccc(Cl)cc1[N+](=O)[O-]	none
O=C(CSc1ccccc1)N1CCC2(CC1)OCCO2	CYP2C19 inhib 98.1
Cc1ccc(-c2nc3ccccc3c(=O)n2-n2cccc2)cc1	none
Cc1ccc(S(=O)(=O)N2CC3CC(C2)c2cccc(=O)n2C3)cc1 (stereo unspecified)	none
CCn1nc(-c2cccs2)nc2c(=O)n(C)c(=O)nc1-2	CYP2C9 inh 91, CYP2C19 inhib 99 (no result: Cav32 inh)
CCOC(=O)N(CC)c1ccc(C(O)(C(=O)OCC)C(F)(F)F)cc1 (stereo unspecified)	CYP2C9 inh 76.6, CYP2C19 inhib 58.2
COc1cccc(NC(=O)CN2CC(c3ccccc3)CC2=O)c1 (stereo unspecified)	CYP2C19 inhib 61
CCOC(=O)C(NC(C)=O)C(OC(C)=O)c1cccc(N(CCCl)CCCl)c1 (stereo unspecified)	none (no result: CYP2C9 inh, CYP2C9 act, CYP2C19 inhib, CYP2C19 activ)
Fc1ccc(CCNCc2cccc(Cl)c2)cc1	CYP2C19 inhib 92
CCOC(=O)c1c(C)c(P(=S)(N2CCOCC2)N2CCOCC2)n(C)c1C	none
O=c1c2ccccc2nc(N2CCCC2)n1-c1ccc(Cl)cc1	Cav32 inh -4.6, CYP2C19 inhib 67
CCC(=NCc1ccco1)c1c(O)n(-c2ccccc2)c(=O)[nH]c1=O	CYP2C19 inhib 54
CN(C)CC#CCOCCOCCC#N	none
N#Cc1ccccc1Cn1cc(C(=O)C2CC2)c2ccccc21	none
Cc1cc(N2C(=O)CC(N3CCC(n4c(=O)[nH]c5ccccc54)CC3)C2=O)no1 (stereo unspecified)	none
CC(C)CC(=O)NC(Oc1ccc(Cl)cc1)C(Cl)(Cl)Cl (stereo unspecified)	Cav32 inh -6.18, CYP2C19 inhib 81.7
CCOC(=O)Cn1cc([N+](=O)[O-])nc1[N+](=O)[O-]	none
Cc1ccc(C(c2nnnn2Cc2ccccc2)N2CC=C(c3ccc(F)cc3)CC2)cc1 (stereo unspecified)	CYP2C9 inh 50, Cav32 inh -3.2, CYP2C19 inhib 70
